Measurements published in PubChem BioAssay.
Activity calls are given as the source filed them. Unless noted, the rule behind the calls is not given here.

What was measured:
[1] = anti-His antibody binders, primary screen, artefact control for SMM control protein annotation, biochemical, small-molecule microarray, 635 nm fluorescence (AID 1128); conditions: anti-His Alexa647 antibody binding, higher = more signal;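 note: score merges feature fluorescence with signal-to-noise for each printed compound spot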
[2] = test system: Human papillomavirus type 1a E7 protein (residues 1-88); assay: HPV1a E7 small-molecule binders, primary screen, biochemical, small-molecule microarray, residues 1-88, 635 nm (AID 1129); conditions: small-molecule microarray binding, fluorescence 635 nm; higher = more signal
[3] = biological target: Focal adhesion kinase 1 (Homo sapiens) (UniProt Q05397); assay: small-molecule microarray binders of FAK, primary screen, biochemical, 635/667 nm fluorescence, BSA, DTT (AID 1130); conditions: PTK2 binding, 635 nm fluorescence, higher = more signal;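 note: composite of spot emission at 667 nm and signal to noise over triplicate slides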
[4] = test system: Fibrinogen (Alexa647-labelled); assay: fibrinogen binders on compound microarrays, profiling panel, artefact control for SMM control-protein annotation, biochemical, small-molecule microarray, 635/667 nm fluorescence (AID 1131); conditions: fibrinogen-A647 binding fluorescence, higher = more signal;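 note: z-score merges 667 nm fluorescence with per-spot signal-to-noise over triplicate slides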
[5] = biological target: Follistatin (Homo sapiens) (UniProt P19883); assay: follistatin binders on small-molecule microarrays, primary screen, biochemical, small-molecule microarray, 635/667 nm fluorescence (AID 1132); conditions: FST binding, 635 nm fluorescence, higher = more signal
[6] = biological target: Fibroblast growth factor 2 (Homo sapiens) (UniProt P09038); assay: FGF2 binders on small-molecule microarrays, primary screen, biochemical, small-molecule microarray, 635/667 nm fluorescence (AID 1133); conditions: small-molecule microarray binding, FGF2, fluorescence 635/667; higher = more signal
[7] = mitochondrial membrane potential change in A549 cells, profiling panel, cell-based, JC-1 fluorescence, basal, 24 h, 100 nL (AID 1138); conditions: higher = more signal;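 note: A549 lung adenocarcinoma cells under basal conditions with no added stimulus; test concentration not given here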
Lefty1 = Lefty1 binders on small-molecule microarrays, primary screen, biochemical, small-molecule microarray, 635/667 nm fluorescence (AID 1139); conditions: small-molecule microarray binding, fluorescence 635/667; higher = more signal
[8] = test system: wheat germ agglutinin (Triticum aestivum), Alexa647-labelled; assay: wheat germ agglutinin binders on compound microarrays, profiling panel, artefact control for SMM control-protein annotation, biochemical, small-molecule microarray, 635/667 nm fluorescence (AID 1140); conditions: WGA-A647 binding, 635 nm fluorescence, higher = more signal;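 note: score merges 667 nm feature emission with signal to noise over triplicate slides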
[9] = biological target: Luciferin 4-monooxygenase (Photinus pyralis) (UniProt P08659); assay: firefly luciferase enzyme inhibitors, primary screen, biochemical, luminescence, purified enzyme, 2006 set (AID 1141); conditions: SteadyGlo luminescence, 30 min, higher = more signal, called active from +8 up or from −8 down;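 note: cell-free assay with purified firefly luciferase at 100 ng per well in PBS; test concentration not given here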
[10] = test system: Wnt5a (protein binding on small-molecule microarray); assay: Wnt5a binders on small-molecule microarray, primary screen, biophysical, 635/667 nm fluorescence (AID 1142); conditions: 635 nm fluorescence, higher = more signal;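 note: fluorescence read at 667 nm with signal to noise per printed feature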
[11] = cell viability in Huh7 cells, primary screen, cytotoxicity control for HCV replication inhibitor project, CellTiter-Glo luminescence, basal, 48 h (AID 1143); conditions: Huh7 HCV replicon, higher = more signal, called active from +8 up or from −8 down;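 note: Huh7 hepatoma cells carrying a hepatitis C replication reporter with no stimulus; test concentration not given here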
[12] = P. aeruginosa biofilm formation inhibitors, primary screen, PAO1 strain, BacTiter-Glo luminescence, LB-PBS (AID 1144); conditions: 12 h, higher = more signal
[13] = CREB reporter modulators without forskolin, primary screen, cell-based, PC12, CRE-LacZ reporter, unstimulated (AID 1145); conditions: no forskolin, luminescence, 4.5 h, higher = more signal, called active from +8 up or from −8 down
[14] = CREB reporter modulators under forskolin, primary screen, cell-based, PC12, CRE-LacZ reporter, forskolin-stimulated (AID 1146); conditions: luminescence, 4.5 h, higher = more signal, called active from +8 up or from −8 down;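 note: PC12 cells with 6xCRE LacZ reporter stimulated by forskolin 10 µM; beta-galactosidase reporter signal reflecting CREB driven transcription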
[15] = biological target: Streptavidin (Streptomyces avidinii) (UniProt P22629); assay: streptavidin binders on small-molecule microarray, primary screen, artefact control for SMM compound annotation, biophysical, 635/667 nm fluorescence (AID 1147); conditions: streptavidin binding, higher = more signal;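 note: signal reflects streptavidin binding to arrayed compounds as a control protein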
[16] = small-molecule binders of probe aInhba, primary screen, biochemical, small-molecule microarray, 635/667 nm fluorescence (AID 1148); conditions: higher = more signal;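 note: score merges 667nm spot fluorescence with signal-to-noise for antibody binding to printed compounds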
Torsin-1A (Homo sapiens) [17] = biological target: Torsin-1A (Homo sapiens) (UniProt O14656); assay: torsin A binders from cell lysate, primary screen, small-molecule microarray, wild-type, 635/667 nm (AID 1149); conditions: COS7 hTOR1A-WT lysate, 635 nm fluorescence, higher = more signal
Torsin-1A (Homo sapiens) [18] = biological target: Torsin-1A (Homo sapiens) (UniProt O14656); assay: small-molecule binders of mutant TOR1A in lysate, primary screen, cell lysate, small-molecule microarray, COS7 lysate, 635/667 nm fluorescence (AID 1150); conditions: COS7 hTOR1A mutant lysate, 635 nm fluorescence, higher = more signal;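 note: score pools 667 nm emission and signal to noise measuring lysate protein binding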
[19] = test system: Sonic hedgehog protein (Shh); assay: small-molecule binders of Shh protein, primary screen, biochemical, small-molecule microarray, 635/667 nm fluorescence (AID 1151); conditions: small-molecule microarray binding, 635 nm fluorescence; higher = more signal;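 note: Shh protein binding to compounds spotted on small-molecule microarray slides; score combines spot fluorescence intensity with signal-to-noise across triplicate slides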

Sequence of Focal adhesion kinase 1 (Homo sapiens) (Q05397 whole entry, looked up): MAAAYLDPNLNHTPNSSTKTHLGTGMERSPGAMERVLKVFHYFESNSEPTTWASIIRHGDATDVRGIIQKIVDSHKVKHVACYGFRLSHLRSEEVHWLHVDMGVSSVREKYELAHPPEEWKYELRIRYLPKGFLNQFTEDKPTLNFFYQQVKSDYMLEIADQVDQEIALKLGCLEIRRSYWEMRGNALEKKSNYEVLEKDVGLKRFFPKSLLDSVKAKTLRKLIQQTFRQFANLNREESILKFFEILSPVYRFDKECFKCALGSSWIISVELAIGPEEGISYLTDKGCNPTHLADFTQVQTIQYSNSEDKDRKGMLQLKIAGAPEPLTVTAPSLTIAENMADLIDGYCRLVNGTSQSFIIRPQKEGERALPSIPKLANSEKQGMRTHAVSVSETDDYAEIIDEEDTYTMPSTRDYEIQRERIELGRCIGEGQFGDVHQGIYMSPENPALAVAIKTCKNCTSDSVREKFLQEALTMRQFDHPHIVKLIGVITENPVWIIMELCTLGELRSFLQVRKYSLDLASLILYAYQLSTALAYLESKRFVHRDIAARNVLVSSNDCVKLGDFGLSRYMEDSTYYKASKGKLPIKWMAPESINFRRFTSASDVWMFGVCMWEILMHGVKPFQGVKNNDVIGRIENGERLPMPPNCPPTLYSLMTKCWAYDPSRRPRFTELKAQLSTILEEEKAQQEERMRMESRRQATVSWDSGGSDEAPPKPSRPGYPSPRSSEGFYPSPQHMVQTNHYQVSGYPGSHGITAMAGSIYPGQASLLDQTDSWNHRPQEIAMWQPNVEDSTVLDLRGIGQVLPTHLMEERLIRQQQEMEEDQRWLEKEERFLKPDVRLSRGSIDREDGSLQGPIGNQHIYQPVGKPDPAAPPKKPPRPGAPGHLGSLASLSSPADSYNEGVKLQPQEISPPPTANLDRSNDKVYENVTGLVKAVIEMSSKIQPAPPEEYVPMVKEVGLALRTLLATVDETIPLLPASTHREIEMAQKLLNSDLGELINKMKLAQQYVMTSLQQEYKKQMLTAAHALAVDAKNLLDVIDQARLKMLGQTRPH
Sequence of Luciferin 4-monooxygenase (Photinus pyralis) (P08659 whole entry, looked up): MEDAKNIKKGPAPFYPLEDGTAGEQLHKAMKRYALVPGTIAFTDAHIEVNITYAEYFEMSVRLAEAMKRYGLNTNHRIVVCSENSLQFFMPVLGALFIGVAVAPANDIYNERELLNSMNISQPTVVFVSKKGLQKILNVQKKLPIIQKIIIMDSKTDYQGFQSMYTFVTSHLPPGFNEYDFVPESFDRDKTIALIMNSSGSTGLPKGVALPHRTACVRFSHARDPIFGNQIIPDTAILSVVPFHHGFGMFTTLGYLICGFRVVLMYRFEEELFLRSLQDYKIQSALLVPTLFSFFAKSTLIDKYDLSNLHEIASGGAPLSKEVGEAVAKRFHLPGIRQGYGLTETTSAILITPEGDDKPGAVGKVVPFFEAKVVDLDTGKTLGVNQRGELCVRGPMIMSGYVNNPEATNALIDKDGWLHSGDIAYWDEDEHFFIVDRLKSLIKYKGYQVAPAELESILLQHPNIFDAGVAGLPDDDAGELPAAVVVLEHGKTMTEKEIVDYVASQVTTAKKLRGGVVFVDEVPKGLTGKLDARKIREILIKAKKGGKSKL
Sequence of Streptavidin (Streptomyces avidinii) (P22629 whole entry, looked up): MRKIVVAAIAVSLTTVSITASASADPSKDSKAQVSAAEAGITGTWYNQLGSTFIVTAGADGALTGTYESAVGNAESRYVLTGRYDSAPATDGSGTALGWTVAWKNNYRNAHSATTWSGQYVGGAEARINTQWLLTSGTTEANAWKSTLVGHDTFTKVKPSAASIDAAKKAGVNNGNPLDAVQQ
Sequence of Torsin-1A (Homo sapiens) (O14656 whole entry, looked up): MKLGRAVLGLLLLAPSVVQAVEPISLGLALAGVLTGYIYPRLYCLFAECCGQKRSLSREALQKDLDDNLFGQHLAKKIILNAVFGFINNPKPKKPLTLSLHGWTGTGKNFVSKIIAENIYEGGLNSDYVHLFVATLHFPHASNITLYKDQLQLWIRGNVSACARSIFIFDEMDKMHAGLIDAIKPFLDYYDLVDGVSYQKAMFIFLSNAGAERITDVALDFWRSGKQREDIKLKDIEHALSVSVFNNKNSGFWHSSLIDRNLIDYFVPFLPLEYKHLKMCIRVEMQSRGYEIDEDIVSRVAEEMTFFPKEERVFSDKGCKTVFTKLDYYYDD
Sequence of Follistatin (Homo sapiens) (P19883 whole entry, looked up): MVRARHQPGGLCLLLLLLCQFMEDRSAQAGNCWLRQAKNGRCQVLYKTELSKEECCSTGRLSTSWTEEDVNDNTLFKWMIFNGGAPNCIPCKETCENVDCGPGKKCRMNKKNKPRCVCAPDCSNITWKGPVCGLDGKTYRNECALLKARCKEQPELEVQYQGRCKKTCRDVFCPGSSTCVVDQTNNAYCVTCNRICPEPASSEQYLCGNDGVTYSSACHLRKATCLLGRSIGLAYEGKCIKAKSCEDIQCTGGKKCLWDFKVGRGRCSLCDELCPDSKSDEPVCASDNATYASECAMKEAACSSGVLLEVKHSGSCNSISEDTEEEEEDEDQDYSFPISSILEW
Sequence of Fibroblast growth factor 2 (Homo sapiens) (P09038 whole entry, looked up): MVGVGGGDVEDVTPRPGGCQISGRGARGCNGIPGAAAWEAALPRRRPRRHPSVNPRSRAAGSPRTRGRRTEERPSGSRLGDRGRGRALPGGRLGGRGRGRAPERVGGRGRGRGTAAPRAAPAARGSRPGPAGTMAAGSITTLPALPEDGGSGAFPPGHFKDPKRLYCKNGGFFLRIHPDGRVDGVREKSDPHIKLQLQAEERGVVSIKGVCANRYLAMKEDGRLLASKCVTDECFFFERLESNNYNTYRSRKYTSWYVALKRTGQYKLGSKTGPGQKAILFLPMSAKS

SMILES | composite z-score [1] | composite z-score [2] | composite z-score [3] | composite z-score [4] | composite z-score [5] | composite z-score [6] | z-score [7] | composite z-score (Lefty1) | composite z-score [8] | z-score [9] | composite z-score [10] | z-score [11] | z-score [12] | z-score [13] | z-score [14] | composite z-score [15] | composite z-score [16] | composite z-score (Torsin-1A (Homo sapiens) [17]) | composite z-score (Torsin-1A (Homo sapiens) [18]) | composite z-score [19]
COCCOC(=O)N1C(=O)[C@@]2(c3cc(C#CCNC(N)=O)ccc31)[C@H](c1ccc(O)cc1)N1[C@H](c3ccccc3)[C@H](c3ccccc3)OC(=O)[C@H]1[C@@H]2C(=O)N1CCN(c2ncccn2)CC1 | 1.22 | 1.2 | 0.634 | 0.865 | 0.902 | 0.671 | -1.91 | 0.707 | 0.991 | -0.391 (inactive) | 0.0474 | 0.259 (inactive) | -0.648 (inactive) | -0.589 (inactive) | -0.249 (inactive) | 0.374 | -0.0898 | 0.652 | 0.747 | 0.905
NC(=O)N1C(=O)C2C(C1=O)C1C=C(CCCO)C2C(C2CC2)N1Cc1cccc(OC(F)(F)F)c1 (stereo not given) | 0.589 | 0.469 | -0.0719 | 0.948 | 0.173 | -0.314 | 0.541 | 0.341 | 0.94 | -1.4 (inactive) | -0.352 | -0.458 (inactive) | 1.35 (inactive) | 0.522 (inactive) | 1.62 (inactive) | -0.439 | -0.182 | 1.51 | 1.59 | 0.393
NCCCCCNC(=O)[C@H]1C[C@H]2C(=O)N[C@@H](Cc3ccccc3)C(=O)N2[C@H]1c1ccc(O)cc1 | 1.61 | 0.756 | -0.506 | 0.94 | 1.4 | 0.169 | -0.421 | 0.765 | 0.81 | -1.35 (inactive) | 0.234 | 0.169 (inactive) | -0.0304 (inactive) | 0.0124 (inactive) | -0.622 (inactive) | 1.13 | 0.641 | 0.756 | 0.842 | 0.313
O=C1C[C@@](C(=O)NCC(F)(F)F)(c2ccc([N+](=O)[O-])cc2)[C@@H](c2ccc(CO)cc2)N1CC12CC3CC(CC(C3)C1)C2 | 0.544 | 1.2 | 0.0423 | 0.348 | 1.5 | 1.78 | -0.598 | 0.634 | 0.732 | 0.28 (inactive) | 0.988 | -5.79 (inactive) | -0.542 (inactive) | 0.324 (inactive) | -1.01 (inactive) | 0.261 | 0.216 | 0.406 | 0.397 | 1.34
O=C1C2C=CC(C(O)c3ccc(I)cc3)N(Nc3ccccc3)C2C(=O)N1c1ccccc1 (stereo not given) | 1.45 | 1.19 | 0.83 | 0.907 | 0.862 | 0.0891 | -0.0457 | -0.358 | 1.44 | -0.102 (inactive) | 0.478 | -0.167 (inactive) | -0.379 (inactive) | -0.522 (inactive) | 0.32 (inactive) | 1.88 | 0.151 | -0.087 | 0.36 | 0.0756
